Among all 16,000 compounds or so, about 70 (0.4%) were called active. The entries come from a sample that favours actives as a whole. Unmarked numbers belong to inactive results. Rule as the data show it: active = inhibition above about 75%; inactive = the rest.
Assay: quenches luminol chemiluminescence in Nox1 counter-screen (AID 1823)
Conditions: HRP/luminol/H2O2 chemiluminescence counterscreen; at 6.7 µM; stronger effect = higher value

Row | SMILES | inhibition
1 | NS(=O)(=O)c1cccc(NC(=O)c2ccccc2)c1 | -5.88%
2 | O=S(=O)(c1ccccc1)c1cc(C(F)(F)F)cc(C(F)(F)F)c1 | -1.49%
3 | CC(C)S(=O)(=O)/C(C#N)=C/NN1CCOCC1 | 41%
4 | NC(=O)c1sccc1Br | -1.3%
5 | FC(F)(F)c1ccc(-n2cn[nH]c2=S)cc1 | 53.1%
6 | COc1ccc(Cc2nc(C(C)(C)C)cs2)cc1 | -2.22%
7 | CCOC(=O)c1c(C)csc1NC(=O)CC(=O)C(F)(F)F | -0.11%
8 | Cc1cc(/C(N)=N/OC(=O)c2cccs2)c(-c2ccccc2)o1 | -4.79%
9 | O=C1Nc2ccccc2C12NNC(=S)NN2 | 7.82%
10 | CS(=O)(=O)c1ccc(C(=O)Nc2cccc(Cl)c2)cc1 | 2.61%
11 | CCOC(=O)C(O)(NC(=O)Nc1ccccc1)C(F)(F)F (stereo not drawn) | -5.95%
12 | CC(=O)NC(Cc1c[nH]c2ccccc12)C(=O)O (stereo not drawn) | -1.35%
13 | C/C(=N\O)C(C)(C)Nc1ccc(C(C)(C)C)cc1 | -0.65%
14 | Cc1ccccc1NC(=O)NCc1ccco1 | -0.91%
15 | O=C(O)CC(CC(=O)N1CCOCC1)c1ccccc1 (stereo not drawn) | -4.82%
16 | CC(C)(C)C(=O)NNC(=O)c1ccc(Oc2ccc(C3SCCS3)cc2)o1 | -19.4%
17 | FC(F)(F)c1cccc(-n2c(-c3ccncc3)n[nH]c2=S)c1 | 97.8% (active)

Row | SMILES | inhibition
18 | Cc1cc(C2=CSC3=NCCN23)ccc1Cl | 36.3%
19 | CN(Cc1nnc(-c2ccc3ccccc3c2)o1)c1nnc(C(F)(F)F)s1 | -4.66%
20 | c1ccc(-c2nsc(N3CCNCC3)n2)cc1 | -5%
21 | CC(C)(C)NC(=O)N/N=C/c1[nH]ncc1Br | -2.94%
22 | O=C(O)CCc1cccnc1 | -4.95%
23 | COCCCN/C(SCc1c(F)cccc1Cl)=C(\C#N)C(N)=O | 1.37%
24 | CNC(=S)NNC(=O)c1cc(C)on1 | 11%
25 | COc1ccccc1NC(=O)c1ccc(C#Cc2ccccc2)o1 | 0.37%
26 | Cc1noc(C)c1S(=O)(=O)N1CCN(C2c3ccccc3-c3ccccc32)CC1 | 0.21%
27 | N#CCSc1ccc2ccccc2c1 | -1.43%
28 | O=[N+]([O-])c1ccc2c(c1)CCN2S(=O)(=O)c1ccccc1 | -4.92%
29 | CSc1nsc(SC)c1C(=O)Nc1cc(C(F)(F)F)cc(C(F)(F)F)c1 | 1.1%
30 | CC(=O)Nc1ccc(NC(=O)c2cc(C)ccc2[N+](=O)[O-])c(C)c1 | 0.85%
31 | N#C/C=C/c1ccc(C(F)(F)F)cc1[N+](=O)[O-] | 1.6%
32 | CC(CC(=O)O)Oc1ccc(Cl)cc1[N+](=O)[O-] (stereo not drawn) | 0.37%
33 | N#Cc1c(C2CCCCC2)[nH]c(=S)[nH]c1=O | 11.2%

Source: PubChem BioAssay AID1823 (The Scripps Research Institute Molecular Screening Center, 2009)
